Results from PubChem BioAssay.
Unmarked numbers belong to inactive results. Unless noted, no rule for the calls is given here.

molecular target: Homeobox protein Hox-A13 (Mus musculus) (UniProt Q62424); assay: inhibitors of HoxA13-DNA binding, primary screen, biochemical, fluorescence polarization, labeled oligonucleotide (AID 1185); details: 15 min, higher = more signal, called active from +8 up or from −8 down
Sequence (Q62424 whole entry, looked up): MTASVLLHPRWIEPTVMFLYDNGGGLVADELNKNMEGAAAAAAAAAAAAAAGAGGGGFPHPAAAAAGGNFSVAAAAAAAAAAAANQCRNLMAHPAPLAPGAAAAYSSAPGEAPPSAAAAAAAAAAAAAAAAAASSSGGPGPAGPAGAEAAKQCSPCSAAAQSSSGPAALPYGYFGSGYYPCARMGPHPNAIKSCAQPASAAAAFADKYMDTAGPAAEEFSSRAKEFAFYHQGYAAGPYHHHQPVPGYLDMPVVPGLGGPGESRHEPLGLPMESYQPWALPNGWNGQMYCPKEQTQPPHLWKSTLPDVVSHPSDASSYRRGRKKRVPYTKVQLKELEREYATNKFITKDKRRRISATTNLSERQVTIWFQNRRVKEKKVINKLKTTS

| Compound | z-score |
| --- | --- |
| CC(C)CNC(=O)[C@@]1(c2ccc([N+](=O)[O-])cc2)CC(=O)N(C2CCCCC2)[C@@H]1c1ccc(CO)cc1I | -4.89 |
| CCCCC(=C=CC[C@@H](O)c1ccc(OCCO)cc1)C[C@@H](O)COCc1ccccc1 | -4.47 |
| CC[C@H]1C2=C3C(CC[C@H]4C(OCc5ccc(F)cc5C(F)(F)F)OC[C@](C)([C@@H]34)N(C(=O)OC(C)(C)C)C2)C2COC(=O)OCC21 (stereo partly specified) | -3.54 |
| CCCCN1CC=CC23O[C@@H]4/C=C\CCC(C)OC(=O)C4[C@H]2C(=O)N(CCCCCCO)[C@@H]3C1=O (stereo partly specified) | -4.7 |
| C=C(COC)/C(=C/C[C@@H](OC(=O)c1ccncc1)c1cccc(OCCO)c1)c1cnc2ccccc2c1 | -5.6 |
| C=C(CCCC)/C(=C/C[C@@H](OC(=O)c1ccncc1)c1cccc(OCCO)c1)c1cnc2ccccc2c1 | -3.72 |
| CO[C@H]1O[C@H](CO)[C@@H](OC(=O)Nc2ccccc2-c2ccccc2)[C@H](OC(=O)Nc2ccc3c(c2)OCO3)[C@@H]1OC(=O)Nc1ccc2c(c1)OCO2 | -3.65 |
| C#CCNC(=O)[C@H](Cc1ccccc1)NC(=O)[C@@H](N=[N+]=[N-])C(C)C | -0.747 |
| COCC(=C=CC[C@H](O)c1cccc(OCCO)c1)C[C@H](O)c1ccccn1 | -4.27 |
| COc1ccc([Si](C)(C)[C@H]2[C@H](CCn3cc(CCO)nn3)O[C@@]3(C(=O)N(Cc4ccc(N5C(=O)c6cccc7cccc5c67)cc4)c4ccccc43)[C@@H]2C)cc1 | -3.7 |
| COCCOC(=O)N1C(=O)[C@@]2(c3cc(C#CC4=CCCCC4)ccc31)[C@H](c1ccc(O)cc1)N1[C@H](c3ccccc3)[C@H](c3ccccc3)OC(=O)[C@H]1[C@@H]2C(=O)Nc1nc2ccccc2s1 | 1.05 |

test system: not listed separately; assay: inhibitors of hydroxyurea-induced Chk1 phosphorylation, primary screen, imaging, HeLa, phospho-Chk1 antibody, percent positive cells (AID 1186); details: hydroxyurea-induced phospho-Chk1 immunofluorescence imaging, higher = more signal

| Compound | z-score |
| --- | --- |
| C=CCNC(=O)[C@@H]1[C@H]2C(=O)O[C@H](c3ccccc3)[C@H](c3ccccc3)N2[C@H](c2ccccc2OCCO)[C@@]12C(=O)N(C(=O)OCCOC)c1ccc(C#CC3=CCCCC3)cc12 | -0.136 |
| CC(C)(C)OC(=O)CC[C@]1(C(=O)O)N=C(c2ccc(OCCCO)cc2)O[C@H]1c1ccccc1 | -0.388 |
| CN(C)CCCN1C(=O)[C@@]2(c3ccc([N+](=O)[O-])cc3)CC(=O)N(CC34CC5CC(CC(C5)C3)C4)[C@@H]2c2ccc(CO)cc21 | -0.411 |
| C=C(C(=O)CC[C@H](OC(=O)c1cccnc1)c1cccc(OCCO)c1)C(C)C | -0.556 |
| O=C1OCC=C[C@H]2OC34C=CCN(Cn5nnc6ccccc65)C(=O)[C@H]3N(CCCCCCO)C(=O)[C@@H]4[C@@H]12 (stereo partly specified) | 0.197 |
| COCCOC(=O)N1C(=O)[C@@]2(c3cc(C#CCNC(N)=O)ccc31)[C@H](C(=O)N1CCCCCCC1)[C@H]1C(=O)O[C@H](c3ccccc3)[C@H](c3ccccc3)N1[C@@H]2c1ccc(O)cc1 | 0.0004 |
| COc1ccc(CCNC(=O)[C@@]2(Sc3ccc(C)cc3)CC(=O)N(Cc3cc(C(F)(F)F)cc(C(F)(F)F)c3)[C@@H]2c2ccc(CO)cc2I)cc1 | 0.261 |
| COc1cc2c(cc1O)C(C)N(Cc1cc3c(cc1Br)OCO3)CC2 (stereo unspecified) | -0.765 |
| CC(C)(C)OC(=O)CC[C@@]1(C(=O)O)N=C(c2ccc(OCCCO)cc2)O[C@@H]1c1ccccc1CN=[N+]=[N-] | -0.0889 |
| CC(C)C(=C=CC[C@H](O)c1ccc(OCCO)cc1)C[C@H](O)c1cc(Cl)cc(Cl)c1O | -0.289 |
| CC(C)NC(=O)[C@@]1(C)c2ccccc2C(=O)N(C(C)C)[C@H]1c1ccc(CO)cc1 | 0.244 |
| CCOC(=O)[C@H]1C/C=C/C[C@H](C(=O)OCC)C(=O)O[C@H]2[C@@H](OC)O[C@H](CO)[C@@H](OC(=O)CCc3ccccc3)[C@@H]2OC1=O | -0.0591 |
| COCCOC(=O)N1C(=O)[C@@]2(c3cc(C#Cc4ccc(OC)cc4)ccc31)[C@H](C(=O)NC[C@H](O)c1ccccc1)[C@H]1C(=O)O[C@H](c3ccccc3)[C@H](c3ccccc3)N1[C@@H]2c1ccc(O)cc1 | -0.045 |
| COc1ccc([Si](C)(C)[C@@H]2[C@@H](CC(=O)N3CCC[C@H]3CO)O[C@]3(C(=O)N(Cc4ccc(N5C(=O)c6cccc7cccc5c67)cc4)c4ccccc43)[C@H]2C)cc1 | 0.48 |
| O=C1O[C@@H](c2ccccc2)[C@@H](c2ccccc2)N2[C@@H](c3ccccc3OCCO)[C@]3(C(=O)Nc4ccccc43)[C@@H](C(=O)NC[C@H](O)c3ccccc3)[C@H]12 | -0.152 |
| COC(=O)[C@@]1(Cc2ccc(OC)cc2)[C@H]2c3cc(C(=O)N(C)C)n(CCc4c[nH]c5ccc(O)cc45)c3C[C@H]2CN1C(=O)c1ccccc1 | 0.453 |
| C[N+](C)(C)CCCC[C@@H]1NC(=O)[C@@H]2C[C@H](C(=O)O)[C@H](c3ccc(O)cc3)N2C1=O | 0.115 |
| COc1ccc([Si](C)(C)[C@@H]2[C@@H](CCn3cc([C@H](O)c4ccccc4)nn3)O[C@]3(C(=O)N(Cc4ccc(N5CCOC5=O)cc4)c4ccccc43)[C@H]2C)cc1 | 0.875 |

| Compound | z-score |
| --- | --- |
| CC(=O)n1cc(C(O)C2C=CC3C(=O)N(Cc4ccccc4)C(=O)C3N2n2cnnc2)c2ccccc21 (stereo unspecified) | 1.19 |
| C=CC[C@]12N=C(c3ccc(OCCCO)cc3)O[C@H]1c1ccccc1N(C)C2=O | -0.0503 |
| CC1CC/C=C\[C@H]2OC34C=CCN(c5ccc6ccccc6c5)C(=O)[C@H]3N(C(CO)C(C)C)C(=O)[C@@H]4C2C(=O)O1 (stereo partly specified) | 0.174 |
| C=CCOC(=O)[C@H]1[C@@H]2C(=O)O[C@@H](c3ccccc3)[C@@H](c3ccccc3)N2[C@@H](c2ccc(OCCOC(=O)[C@H]3C[C@H]4C(=O)N[C@@H](Cc5ccccc5)C(=O)N4[C@H]3c3cccc(OCCO)c3)cc2)[C@]12C(=O)Nc1ccc(I)cc12 | 0.27 |
| CN(C)CCCCNC(=O)[C@H]1C[C@H]2C(=O)N[C@@H](CCCCN(C)C)C(=O)N2[C@H]1c1cccc(OCCO)c1 | 0.368 |
| CCCC[C@@H]1C[C@H]1[C@@H](NC(=O)c1cccnc1)c1ccc(-c2ccccc2)cc1 | 0.577 |
| CC(C)CNC(=O)[C@@]1(c2ccc([N+](=O)[O-])cc2)CC(=O)N(C2CCCCC2)[C@@H]1c1ccc(CO)cc1I | 0.093 |
| CCCCC(=C=CC[C@@H](O)c1ccc(OCCO)cc1)C[C@@H](O)COCc1ccccc1 | -0.263 |
| CC[C@H]1C2=C3C(CC[C@H]4C(OCc5ccc(F)cc5C(F)(F)F)OC[C@](C)([C@@H]34)N(C(=O)OC(C)(C)C)C2)C2COC(=O)OCC21 (stereo partly specified) | 1.23 |
| CCCCN1CC=CC23O[C@@H]4/C=C\CCC(C)OC(=O)C4[C@H]2C(=O)N(CCCCCCO)[C@@H]3C1=O (stereo partly specified) | -0.494 |
| C=C(COC)/C(=C/C[C@@H](OC(=O)c1ccncc1)c1cccc(OCCO)c1)c1cnc2ccccc2c1 | 0.594 |
| C=C(CCCC)/C(=C/C[C@@H](OC(=O)c1ccncc1)c1cccc(OCCO)c1)c1cnc2ccccc2c1 | -0.403 |
| CO[C@H]1O[C@H](CO)[C@@H](OC(=O)Nc2ccccc2-c2ccccc2)[C@H](OC(=O)Nc2ccc3c(c2)OCO3)[C@@H]1OC(=O)Nc1ccc2c(c1)OCO2 | -0.0753 |
| C#CCNC(=O)[C@H](Cc1ccccc1)NC(=O)[C@@H](N=[N+]=[N-])C(C)C | 0.744 |
| COCC(=C=CC[C@H](O)c1cccc(OCCO)c1)C[C@H](O)c1ccccn1 | -0.028 |
| COc1ccc([Si](C)(C)[C@H]2[C@H](CCn3cc(CCO)nn3)O[C@@]3(C(=O)N(Cc4ccc(N5C(=O)c6cccc7cccc5c67)cc4)c4ccccc43)[C@@H]2C)cc1 | -0.771 |
| COCCOC(=O)N1C(=O)[C@@]2(c3cc(C#CC4=CCCCC4)ccc31)[C@H](c1ccc(O)cc1)N1[C@H](c3ccccc3)[C@H](c3ccccc3)OC(=O)[C@H]1[C@@H]2C(=O)Nc1nc2ccccc2s1 | 0.0256 |
